Measured values as given in PubChem BioAssay AID1063 (University of Pittsburgh Molecular Library Screening Center, 2008).
In all, about 200,000 compounds went through this assay and about 18,000 (9%) were called active. No stated cut-off is given here; in the data, active means inhibition above about 50%; inactive means the rest. Many of the other results were omitted from the sample, so actives are more common in it than they were.

assay: Leishmania major promastigote growth inhibition, primary screen (AID 1063); details: Leishmania major promastigotes, resazurin fluorescence viability; at 10 µM; stronger effect = higher value;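 further: promastigotes grown with compound for 44 hours at 28 °C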

SMILES	inhibition
Cn1nnnc1NCc1ccc(Cl)c(Cl)c1	6.1% (inactive)
Cc1oc2cc([N+](=O)[O-])c(O)c([N+](=O)[O-])c2c1C(=O)c1ccc(Br)cc1	-8.1% (inactive)
CC(=O)Nc1ccc(OCCC[n+]2cccc(C(=O)[O-])c2)cc1	0.17% (inactive)
COc1ccc(N2CCN(C(=O)COc3ccc4c(C)cc(=O)oc4c3)CC2)cc1	1.16% (inactive)
Cn1c(=O)c2cc(S(=O)(=O)NCCC(=O)Nc3ccc(F)cc3F)ccc2n(C)c1=O	8.04% (inactive)
Clc1cccc(CN2COc3c(cc(Cl)c4cccnc34)C2)c1	101% (active)
CC1COc2ccccc2N1C(=O)c1cccnc1Cl (centres undefined)	-4% (inactive)
CN(C)C(=O)c1cccn(Cc2cccc(C(F)(F)F)c2)c1=O	-8.4% (inactive)
COc1ccc(-n2nc3c(c2NC(=O)c2ccc(N4C(=O)CCC4=O)cc2)CSC3)cc1	-0.66% (inactive)
COc1ccc(CN(C(=O)c2cccs2)c2nccs2)cc1OC	0.69% (inactive)
C=CCn1c(-c2sc(-c3ccccc3)nc2C)n[nH]c1=S	-5.29% (inactive)
CCCCCN(C(=O)NC(=O)Nc1cccc(C)c1C)S(C)(=O)=O	-14.4% (inactive)
CSCc1ccc(C(=O)Nc2cc(C)cc(C)c2)cc1	-3.2% (inactive)
CC(CC(=O)C1C(C)C=CCC1(C)C)NNC(N)=O (centres undefined)	-5.44% (inactive)
CCOC(=O)C1CCCN(C(=O)COc2ccc(N(C)S(=O)(=O)c3ccc(C)cc3)cc2)C1 (centres undefined)	27.7% (inactive)
Cc1cccc(Oc2c([N+](=O)[O-])c(=O)n(C)c3ccccc23)c1	-3.73% (inactive)
CC(c1ccco1)N(C(=O)c1ccc(S(=O)(=O)N2CCCCC2)cc1)c1ccccn1 (centres undefined)	89.7% (active)
C/C(=C\c1ccco1)CN1CCC(N2CCC(C(=O)N3CCOCC3)CC2)CC1	77.8% (active)
CN(C)C=NC(=O)c1cccn1-c1ncc(C(F)(F)F)cc1Cl	-3.59% (inactive)
Cc1nnc(NC(=O)/C=C/c2ccco2)s1	21.5% (inactive)
COC(=O)c1ccc(N(CC(=O)NC2CCCC2)C(=O)CNC(=O)c2ccco2)cc1	-5.36% (inactive)
CNC(=O)NC(=O)C(C)N1CCN(C/C=C/c2ccccc2)CC1 (centres undefined)	9.45% (inactive)
COc1ccc(C2CC(c3cccs3)=NN2C(=O)COC(=O)c2cc3ccccc3cc2O)cc1OC (centres undefined)	58% (active)
c1coc(CNc2ncnc3ccccc23)c1	32.3% (inactive)
Cc1ccc(Cl)c(NC(=O)CN2CCN(C=O)CC2)c1	-1.88% (inactive)

SMILES	inhibition
O=c1[nH]c(=S)[nH]c2[nH]c(=S)[nH]c12	7.12% (inactive)
CCOC(=O)C1=C(CN2CCc3ccccc32)NC(=O)NC1c1ccc(Cl)cc1 (centres undefined)	55.5% (active)
CCN1CCN(c2cc3nc(C)n(Cc4ccccc4)c(=O)c3cc2NC(=O)c2ccccc2F)CC1	98.3% (active)
COc1ccc(C(CCN(Cc2ccc(OC)c(OC)c2)C(=O)CCl)c2ccccc2)cc1 (centres undefined)	100% (active)
O=C(c1ccc(N2CCOCC2)c([N+](=O)[O-])c1)N1CCN(S(=O)(=O)c2cccs2)CC1	26.9% (inactive)
CCN1CCN(CC(=O)c2cc(OC)c(OC)c(OC)c2)CC1	-5.32% (inactive)
O=C(CSc1ccc(-c2ccco2)nn1)NCc1ccc2c(c1)OCO2	14% (inactive)
O=C(CS(=O)(=O)c1ccccc1)Nc1ccc(S(=O)(=O)Nc2ccccn2)cc1	-6.61% (inactive)
Cn1c(SCC(=O)OC2CCCCC2)nnc1-c1ccc(S(=O)(=O)N2CCCC2)cc1	-0.74% (inactive)
Cc1ccc(-c2cc(C(F)(F)F)n3ncc(C(=O)N4CCCCC4c4cccnc4)c3n2)cc1 (centres undefined)	89.6% (active)
COc1cc(NC(=O)c2cccs2)ccc1NC(=O)c1ccccc1Cl	0.19% (inactive)
Cc1ccccc1NC(=O)c1nn(-c2ccc(F)c(F)c2)ccc1=O	-0.26% (inactive)
COc1ccccc1OCc1ccc(C(=O)N2CCN(C)CC2)o1	-7.4% (inactive)
Oc1cccc2ccc(/C=C/c3ccc(Br)s3)nc12	-3.7% (inactive)
Cc1nn(CC(=O)Nc2ccc3c(c2)OCO3)c(C)c1[N+](=O)[O-]	7.29% (inactive)
O=C(/C=C/c1ccc(Cl)c([N+](=O)[O-])c1)c1cccnc1	100% (active)
Cc1nc(N2CCN(c3ccccn3)CC2)c2c(C)c(C(=O)Nc3ccc(F)cc3)sc2n1	43.6% (inactive)
O=C(CP(=O)(c1ccccc1)c1ccccc1)N1CCOCC1	-9.31% (inactive)
CCOC(=O)c1cc2c(=O)[nH]c(C(Cl)(Cl)Cl)nc2o1	-8.22% (inactive)
COc1ccc(CNC2CCCCC2)cc1	72.3% (active)
Cc1ccc(-c2nn(-c3ccccc3)cc2CN(Cc2ccccc2)C(=O)CCC(=O)O)o1	-2.65% (inactive)
N#CC1=C(SCc2ccccc2)NC(=O)C(C#N)C12CCCC2 (centres undefined)	-9.59% (inactive)
O=C(NCCCn1ccnc1)Nc1ccc(Cl)cc1Cl	0.73% (inactive)
CC1CC(C)CN(CCC(=O)Nc2ccc3c(c2)CCC3)C1 (centres undefined)	65.4% (active)
COc1ccc(CNC(=O)CN2CCC(n3nnc4cc(F)ccc43)CC2)cc1	2.66% (inactive)

SMILES	inhibition
COCCNCCOCCOc1cccc(OC)c1	1.86% (inactive)
CC1Cc2ccccc2N1C1=CC(=O)CC(C)(C)C1 (centres undefined)	7.71% (inactive)
NS(=O)(=O)c1ccc(NC(=S)NC(=O)c2cccc(Br)c2)cc1	1.9% (inactive)
Cc1ccc2c(Cl)c(C(=O)Nc3nn[nH]n3)sc2c1	12.8% (inactive)
Clc1ccc(-c2cc(C3CCNCC3)[nH]n2)c(Cl)c1	94.3% (active)
Cc1nc(N2CCOCC2)c2c(C)c(C(=O)Nc3ccc(C(F)(F)F)cc3)sc2n1	58.7% (active)
CC(O)c1cccc(NC(=O)Cc2cccc3ccccc23)c1 (centres undefined)	4.7% (inactive)
CC(C(=O)N=Nc1c(O)n(C)c2ccc(Br)cc12)n1cnc2ccccc2c1=O (centres undefined)	7.13% (inactive)
Cc1ccc(C(C)C)cc1OCCN1CCCC1	92.5% (active)
O=C(CNC1CCCCC1)NCC1(c2ccccc2)CCCC1	19.4% (inactive)
COc1ccc(-n2c(SCC(=O)NCc3ccco3)nnc2-c2c[nH]c3ccccc23)cc1	97.7% (active)
Cc1cccc(NC(=S)NCCN(C2CCCCC2)C2CCCC2)c1	37.4% (inactive)
Cc1cc(C)nc(N/N=C/c2c(C)oc3ccccc23)n1	3.92% (inactive)
COc1ccc(-c2ccc(CCC(=O)O)n2NC(=O)c2ccc(C(C)(C)C)cc2)cc1	-4.23% (inactive)
Cc1cc(C)nc(NNC2=CC(=O)CC(C)(C)C2)n1	-7.56% (inactive)
COCCn1c(C)cc(C(=O)CSc2ncnc3sc4c(c23)CCC4)c1C	-5.34% (inactive)
Cc1nn(-c2ccccc2)c(C)c1NC(=O)COc1ccc(Cl)cc1Cl	43.4% (inactive)
CCOc1cc(NS(=O)(=O)c2ccc(OC)cc2)c(OCC)cc1NC(C)=O	-2.08% (inactive)
O=C(NCCN1C(=O)S/C(=C\c2cccnc2)C1=O)c1cccc(OC(F)F)c1	50.6% (active)
CN(C)c1ccc(C=NCCc2ccc(S(N)(=O)=O)cc2)cc1	3.91% (inactive)
CCOc1cccc(/C=C/c2ccc3ccccc3n2)c1OC(C)=O	66% (active)
Cc1ccc(-c2ccc(/C=N/NC(=O)CN3CCOCC3)o2)cc1[N+](=O)[O-]	96.8% (active)
COC(=O)NNC1=CC(=O)CC(C)(C)C1	-0.84% (inactive)
CCN(CCCNC(=O)CSc1cc(=O)n(C)c2cc(Cl)ccc12)Cc1ccccc1	20.1% (inactive)
COc1ccc(C2CC(c3ccccc3)=NN2C(=O)COC(=O)COc2ccccc2)cc1 (centres undefined)	2.56% (inactive)

SMILES	inhibition
COc1ccc(O[C@H]2C=C[C@@H](c3ccccc3)O[C@@H]2CO/N=C/C[C@@H]2C=C[C@H](OC(C)=O)[C@@H](COC(C)=O)O2)cc1	5.12% (inactive)
O=C(NCCN1CCOCC1)c1cc(Sc2cccc(Cl)c2)nc2ccccc12	1.33% (inactive)
O=C(Nn1cnc2ccccc2c1=O)c1ccc([N+](=O)[O-])cc1Cl	-9.04% (inactive)
COc1ccc2c(c1)CCC/C2=N\OC(=O)c1ccccc1F	-7.06% (inactive)
Cc1cccc(OCC(=O)Nc2ccccc2F)c1	8.74% (inactive)
Cc1cc(=O)oc(C)c1C(=O)NCCN(C)Cc1ccccc1	9.38% (inactive)
COc1ccc(-n2c(C)cc(C(=O)CSc3nnc(-c4cccs4)o3)c2C)cc1	-4.2% (inactive)
O=C(NCC1CCCO1)C1CCN(C2CCN(C(=O)C3CCCCC3)CC2)CC1 (centres undefined)	-2.22% (inactive)
C=CCN(c1ccc(Cl)cc1)S(=O)(=O)c1cccc(C(=O)OCC(=O)N(C)C)c1	-0.9% (inactive)
CCCC1=Nc2cc(C(=O)NCc3ccco3)ccc2Sc2ccccc21	91.3% (active)
N=c1c2c(-c3ccccc3)c(-c3ccccc3)n(Cc3ccccc3)c2ncn1CCCO	100% (active)
O=c1nc(N/N=C/c2ccco2)cn[nH]1	-3.61% (inactive)
O=C(Cc1ccc(Cl)cc1)NCc1nc(-c2ccccc2)no1	-1.26% (inactive)
CCC(CC)NC(=O)/C=C/c1cccc([N+](=O)[O-])c1	44.7% (inactive)
COc1ccc(C/C(C)=N/NC(=O)c2ccncc2)cc1	-6.69% (inactive)
NC(=O)c1ccccc1N(Cc1ccccc1)S(=O)(=O)c1ccccc1	2.81% (inactive)
Cc1ccc(NC(=O)c2oc(=O)c3ccccc3c2-c2ccccc2)c(C)c1	55.8% (active)
COc1cc(N2C(=O)c3ccccc3C2=O)c(Cl)cc1C(=O)OCC(=O)N1CCOCC1	16.7% (inactive)
Cc1ccnc2nc(C(=O)Nc3nnc(-c4ccccc4)o3)nn12	-14.4% (inactive)
O=C(NNC1=NCCC1)c1cccc(S(=O)(=O)N2CCCCC2)c1	-5.29% (inactive)
CCCNS(=O)(=O)c1ccc(CCC(=O)N2CCCC2)cc1	1% (inactive)
O=C(Nc1nnc(C2CC2)s1)C1=NN(C2CCS(=O)(=O)C2)C(=O)CC1 (centres undefined)	-3.9% (inactive)
COc1ccccc1Nc1nc(N)nc(CN(C)C2CCCCC2)n1	0.98% (inactive)
CC1CCN(S(=O)(=O)c2ccc(S(=O)(=O)NCc3cccnc3)cc2)CC1	-2.4% (inactive)
